Sampled rows, rich in hits. Any-hit rate of the full collection: about 3.2%.
TROY signal inh – inhibitors of TROY-driven NF-kB signaling, primary screen, Q293 LMP1-TROYcd cells, NF-kB luciferase, uHTS; hit rate 0.98% among 360,000; inhibition, % at 10 µM; Q293 LMP1-TROYcd NF-kB luciferase reporter, 4 h;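 active = compounds whose plate-normalised and pattern-corrected inhibition of the luciferase reporter signal at the single screening dose is 50% or more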
LMP1 NFkB inh – EBV LMP1-driven NF-kappaB luciferase reporter inhibitors, primary screen, cell-based, luminescence, single point. LMP1-induced NF-kappaB luciferase reporter cells. inhibition, % at 12.5 µM. hit rate 0.69% among 350,000. AID 504558, 2011; in the data active = inhibition above about 41%;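 note: 0% = neutral control wells and 100% = reference inhibitor control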
PAX8 reporter – inhibitors of PAX8-driven TPO luciferase reporter, primary screen, RMG-I cells, single concentration; AID 652154, 2013; hit rate 1.2% among 360,000; SteadyGlo, 24 h; inhibition, % at 12.6 µM;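 active = mean replicate inhibition at least 60% with every replicate also reaching 60%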;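 note: luciferase light reporting Pax8 driven TPO promoter activity; plate controls were median of neutral control wells for no effect and mitoxantrone controls for full effect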
EWS-Fli block – EWS/Fli-driven NR0B1 reporter inhibitors, primary screen, A673 cells, NR0B1 luciferase, luminescence, MLPCN library; AID 651661, 2012; viability-normalised; hit rate 0.67% among 350,000; inhibition, % at 12.6 µM;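 active = mean inhibition of at least 50% after viability correction, with every replicate also passing that limit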;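 note: firefly luciferase signal divided by Alamar Blue viability fluorescence both relative to DMSO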
TWEAK Fn14 block – inhibitors of TWEAK-Fn14 signaling, primary screen, luciferase reporter cells, uHTS; TWEAK-stimulated Fn14 reporter cells, luciferase luminescence, 8 h; inhibition, % at 10 µM; hit rate 2% among 360,000; AID 1159606, 2016; in the data active = inhibition above about 50%
LGR2 inh – inhibitors of bursicon-induced LGR2 CRE-luciferase signal, primary screen, cell-based, HEK293, CRE-luciferase reporter, bursicon stimulation; bursicon-stimulated, 4 h; inhibition, % at 9.99 µM; hit rate 0.35% among 380,000;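 active = drop in luminescence signal, shown as inhibition above about 50% in the replicate tests, limit read from the data, passing the limit was not always enough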;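 note: agonist challenge used bursicon conditioned medium at about half maximal strength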
Starred values were filed as active, the others as inactive; ? = inconclusive; . = not tested or not shown.

SMILES	TROY signal inh	LMP1 NFkB inh	PAX8 reporter	EWS-Fli block	TWEAK Fn14 block	LGR2 inh
COc1ccc(CN(C(=O)c2nsc(Cl)c2Cl)C(C(=O)NC2CCCC2)c2ccc(C)cc2)cc1 (stereo not drawn)	2.2	53.7*	0.7	-1.1	12.7	3.2
CCC(=O)N1C[C@@H](C)[C@@H](OC)CN(C)C(=O)c2ccc(NC(=O)NC(C)C)cc2OC[C@H]1C	.	.	-6.7	-4.0	.	14.6
O=[N+]([O-])c1ccc(-c2c(O)c3ccccc3c3nc4ccccc4nc23)cc1	54.0*	8.9	12.6	3.9	22.2	0.5
Oc1cccc2ccc(/C=C/c3ccccc3Br)nc12	54.7*	12.1	-7.6	-71.4	55.7*	-95.3
O=C(Nc1ccc(N2CCCC2)c(Cl)c1)c1ccco1	-53.2	0.6	.	.	-17.7	.
COc1cccc(CN2[C@H](CO)[C@H]3c4ccccc4N(C(=O)c4ccncc4)C[C@H]32)c1	.	.	-8.7	4.2	.	-11.2
O=C(COc1ccccc1)NNC(=S)NC(=O)c1ccccc1	-6.3	-4.3	-0.3	12.3	1.3	-46.0
CC(=O)Nc1ccc(NC(=O)c2ccc(-c3ccnn3C)c3ccoc23)cc1	-0.7	.	-42.4	34.4	1.2	-20.3
CCS(=O)(=O)N1CCCC(C(=O)NCCCOC)C1 (stereo not drawn)	-23.4	-7.3	.	.	-12.2	.
C[C@@H]1CCCCO[C@H](CN(C)C(=O)CCC(F)(F)F)[C@H](C)CN([C@@H](C)CO)C(=O)c2cc(NC(=O)Nc3ccc4c(c3)OCO4)ccc2O1	.	.	68.2*	3.9	.	29.3
Cn1nnnc1Sc1ncnc2scc(-c3cccc4c3sc3ccccc34)c12	-9.3	-18.1	88.3*	10.7	24.7	31.6
COc1ccc(C(C(=O)NC2CCCCC2)N(C(=O)CCl)c2ccc(C)cc2)cc1 (stereo not drawn)	-1.6	46.6*	111.3*	48.1	57.0*	.
O=C(C[C@H]1C[C@@H]2c3cc(NC(=O)Nc4ccccc4F)ccc3O[C@@H]2[C@@H](CO)O1)NCCc1ccccc1	.	.	.	8.8	.	10.0
COc1ccc(N=CC2=C(O)c3ccccc3C2=O)cc1	73.8*	36.8	-29.7	.	97.5*	.
Cc1cccc(Nc2nnc(SCC(=O)Nc3cccc(S(=O)(=O)N4CCCCC4)c3)s2)c1	11.7	5.5	-74.0	.	59.7*	-50.9
C[C@H]1CCCCO[C@@H](CN(C)CC2CCCCC2)[C@@H](C)CN([C@@H](C)CO)C(=O)c2cc(NS(=O)(=O)c3ccccc3)ccc2O1	.	.	24.6	13.2	.	-5.4
Cc1ccccc1N=C1NN=C(c2ccccc2F)CS1	57.0*	19.2	-48.5	-36.2	68.4*	.
C[C@H](CO)N1C[C@H](C)[C@@H](CN(C)C(=O)Nc2cc(F)ccc2F)Oc2cc(C#CC3CCCC3)ccc2S1(=O)=O	.	.	28.3	9.3	.	.
COc1ccc(NC(=O)N2C[C@@H](O)COC[C@H]3O[C@@H](CC(=O)NCc4ccccc4OC)CC[C@@H]32)cc1	.	.	5.8	-1.1	.	-21.4
COc1cccc(S(=O)(=O)N(C)C[C@@H]2OCc3ccccc3-c3c(n(C)c4ccccc34)C(=O)N([C@H](C)CO)C[C@H]2C)c1	.	.	44.0	19.5	.	-0.2
CC1CCc2c(sc3nc(SCC(=O)O)n(-c4ccccc4)c(=O)c23)C1 (stereo not drawn)	-26.8	-5.5	-4.8	-3.9	88.7*	16.1
CO[C@H]1CN(C)C(=O)c2ccc(NC(=O)C3CCC3)cc2OC[C@H](C)N(C(=O)NC(C)C)C[C@@H]1C	.	.	.	-7.8	.	-0.4
C[C@H](O)C#Cc1cnc2c(c1)C(=O)N([C@@H](C)CO)C[C@@H](C)[C@@H](CN(C)C(=O)Cc1ccncc1)O2	.	.	-19.8	-2.3	.	7.3
CCN(CC)c1ccc2cc(-c3nc4ccccc4n3C)c(=O)oc2c1	-8.2	-25.0	.	.	-11.1	-48.6
O=C(c1ccccn1)N1CC[C@@H]2[C@@H](CO)Nc3ccc(Br)cc3[C@@H]21	.	.	-4.0	-3.1	.	-23.7
SMILES	TROY signal inh	LMP1 NFkB inh	PAX8 reporter	EWS-Fli block	TWEAK Fn14 block	LGR2 inh
O=C(Cn1ccc(C(F)(F)F)n1)Nc1cccc(S(=O)(=O)N2CCCCC2)c1	7.8	52.8*	-4.1	-0.3	-7.0	9.1
CCCCCCN(C(=O)CCCCCN1C(=O)NC(c2ccc(-c3ccccc3)cc2)C(C(=O)OCc2ccccc2)=C1C)C(C(=O)NCCCC)c1ccc(-c2ccccc2)cc1 (stereo not drawn)	.	.	-4.9	-13.1	.	-2.7
Cc1ccc2occ(/C=N/NC(=O)c3ccc(Cl)cc3)c(=O)c2c1	20.4	-5.1	-18.8	.	42.4	16.5
Cc1ccccc1C(=O)N/N=C/c1ccc([N+](=O)[O-])s1	6.2	-6.8	.	.	13.1	23.6
NNc1nc(Nc2ccc([N+](=O)[O-])cc2)nc(N2CCCCCC2)n1	-9.7	-0.4	-3.8	-5.2	-7.2	-30.1
Cn1nnnc1Sc1ncnc2scc(-c3cccc(S(C)(=O)=O)c3)c12	26.7	46.9*	105.8*	-17.2	60.9*	85.2*
O=S(=O)(NC(=NC1CCCCC1)c1ccccc1F)c1ccccc1	-7.0	2.4	-17.0	-2.1	63.3*	0.3
Cc1csc(NC(=O)c2ccc3ccccc3n2)n1	-44.2	-27.5	-47.2	-30.2	25.6	-112.1
Cc1cc(C)n(-c2ccc(C(=O)Nc3ccc(C)c(S(=O)(=O)N(C)C)c3)cc2)n1	19.9	17.2	5.4	.	53.5*	11.2
C[C@H]1CN([C@@H](C)CO)C(=O)c2cc(NC(=O)NC3CCCCC3)ccc2O[C@@H]1CN(C)C(=O)NC1CCCCC1	.	.	.	-5.6	.	3.5
COc1ccccc1-c1ccc2c(c1)[C@H]1[C@H](CCN1C(=O)C1CCCCC1)[C@@H](CO)N2	.	.	90.2*	8.5	.	-5.8
O=C1/C(=C/c2cccnc2)SC(=S)N1C1CCS(=O)(=O)C1 (stereo not drawn)	17.0	6.9	.	.	65.1*	?
N#Cc1cnn(-c2ccccc2)c1NC(=O)CN1CCOCC1	10.1	.	-4.1	6.7	-7.4	-4.0
CCCOC(=O)C1=C(C)NC(=O)NC1c1cccc2ccccc12 (stereo not drawn)	-5.8	-2.5	22.6	.	-1.7	-1.5
Cc1nccc(-c2sc(-c3cccs3)nc2C)n1	59.5*	-16.9	-36.0	-80.0	-9.9	-47.8
Cc1ccc(Cl)cc1NC(=S)N/N=C/c1cccc2ccccc12	21.4	12.5	14.7	53.1*	-18.8	0.1
CC(=O)Nc1ccc(S(=O)(=O)N2CCCC2)cc1	-16.7	71.2*	2.7	-5.3	-0.6	-12.0
